This passage reports outcome, max response and Potency results from PubChem BioAssay (NCATS).

For one test, the system named is CRL-7250. Put plainly: Cytotoxic Profiling of Annotated Libraries Using Quantitative High-Throughput Screening (AID 1296008). On max response: on the % scale 0 is the no-effect control and ±100 the full control effect. Conditions: Five cell lines viability, CellTiter-Glo ATP luminescence, 48-72 h; max response: hits give low values. The method, boiled down:
(§1)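 Compounds were pin-transferred onto cells and incubated 48 or 72 hr at 37 degree Celsius, 95% humidity. CellTiter-Glo was added, plates sat 10 min at room temperature, then ATP-coupled luminescence was imaged as the viability read-out.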

Another test concerns HEK293. The description is as above. The note with it: Five cell lines viability, CellTiter-Glo ATP luminescence, 48-72 h; max response: hits give low values. An outline of the steps: as §1
Test [1] relates to HaCat. The test is described as above. Conditions: Five cell lines viability, CellTiter-Glo ATP luminescence, 48-72 h; max response: hits give low values. An outline of the steps:
as §1
Background: In ATP-based viability assays light output follows the ATP content of the culture.

Another test relates to KB-3-1. The description is as above. Conditions: Five cell lines viability, CellTiter-Glo ATP luminescence, 48-72 h; max response: hits give low values. The method, boiled down:
as §1

The next test relates to NIH3T3. Described as above. The note with it: Five cell lines viability, CellTiter-Glo ATP luminescence, 48-72 h; max response: hits give low values. The method, boiled down:
as §1

Test [2] concerns HACAT. Nature of the test: qHTS assay to identify novel small-molecules to repurpose for Merkel cell carcinoma treatment (AID 1296009). The note with it: MCC and control cell lines, CellTiter-Glo viability, 72 h; at 44.8 µM (top of the series) unless noted. The method, boiled down: (§2)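 Cells exposed to NPC (8-point) and MIPE (11-point) compound dilutions for 72 hr at 37 degree celsius; viability read by CellTiter-Glo luminescence, normalized to no-cell and DMSO in-plate controls.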
A general note: Quantitative high-throughput screening tests each substance at several concentrations.

The test system of another test is HEK293T. The description is as above. The note with it: MCC and control cell lines, CellTiter-Glo viability, 72 h; at 44.8 µM (top of the series) unless noted. An outline of the steps:
as §2

The test system of another test is MCC-13. The description is as above. Conditions: MCC and control cell lines, CellTiter-Glo viability, 72 h; series mostly up to 46 µM. The method, boiled down:
as §2

In the next test the test system is TAB165. Put plainly: qHTS profiling for inhibitors of Plasmodium falciparum proliferation (AID 504749). Further: potency means the concentration at half of the fitted maximal effect. The note with it: P. falciparum in erythrocytes, SYBR Green DNA, 72 h; series mostly up to 28.7 µM. The method, boiled down: (§3)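 P. falciparum-infected erythrocytes (0.3% parasitemia, 2.5% hematocrit final) were exposed to compounds for 72 h at 37 C in 5% CO2, then lysed with SYBR Green buffer overnight at room temperature; parasite DNA fluorescence was normalized to artemisinin and DMSO controls.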

The next test deals with W2. The test is described as above. The note with it: P. falciparum in erythrocytes, SYBR Green DNA, 72 h; series mostly up to 28.7 µM. The method, boiled down:
as §3

Molecules are shown by their SMILES. Values joined by “and” are separate entries in the source; they are usually repeats but may differ in a detail not shown here. Equal values may be shown once. Results filed as inconclusive are left out. Values without a mark were called inactive. Active and inactive are the calls of the source. The call rests on the fitted dose curve; in most records, active means well fitted inhibition curve with a large enough effect; inconclusive means small, poorly fitted or top-dose-only effect; inactive means flat fitted curve, though single readings scatter.
Further: nearly all actives have a fitted effect of over 60% in size.

For `O=S(=O)(c1cccc2cnccc12)N1CCCNCC1`, the compound was classed as inactive in the test with CRL-7250, in the test with HEK293, in the test on HaCat [1], in the test on KB-3-1, with HACAT [2] and with HEK293T. The max response in the test with HEK293 is -25.6%; in the test with KB-3-1, -15.9%; in the test with NIH3T3, 0.496% and -3.33%. Further, the Potency entry in the test on MCC-13 is “inactive”.
Regarding `Cc1cccc(N(C)C(=S)Oc2ccc3ccccc3c2)c1`, the Potency result in the test on TAB165, in the test with W2 and in the test on MCC-13 was “inactive” in each case. The max response is -5.5% in the test on CRL-7250; 0.266% and 1.06% with HaCat [1]; 1.04% with KB-3-1; -1.35% and 4.99% in the test with NIH3T3. For the same compound, the call in the test on CRL-7250 and in the test with KB-3-1 was inactive.
For the compound `CC[C@H](NC(C)C)[C@H](O)c1ccc(O)c2[nH]c(=O)ccc12`, the Potency entry in the test with TAB165, in the test with W2 and in the test on MCC-13 was “inactive” throughout. The max response was 0.158% and -0.536% in the test with CRL-7250; -10.6% with HaCat [1]; 8.39% in the test with KB-3-1; 2.87% and -5.91% in the test on NIH3T3. The call in the test with HEK293, in the test on HaCat [1], in the test with HACAT [2] and with HEK293T was inactive.
In the case of `COc1c(N2CCNC(C)C2)c(F)cc2c(=O)c(C(=O)O)cn(C3CC3)c12` (centres undefined), the Potency result in the test on TAB165, in the test on W2 and in the test with MCC-13 was “inactive” in each case. For the same compound, the max response in the test with CRL-7250 was -3.69%; with HEK293, -24.5%; with KB-3-1, 0.558%; with NIH3T3, -3.19%. The outcome in the test with HaCat [1], in the test on KB-3-1, with NIH3T3 and in the test on HACAT [2] was inactive.
`CCn1cc(C(=O)O)c(=O)c2cc(F)c(N3CCNCC3)cc21`: the Potency entry in the test on TAB165 and with MCC-13 was “inactive” in each case. In the test on W2, the Potency is 2.56 µM (active). The max response was -1.25% and -6.48% with CRL-7250; -12.4% and -3.6% in the test on HEK293; -20% in the test with HaCat [1]; -20.2% and -20.3% with KB-3-1; -0.113% and -7.16% in the test on NIH3T3. For the same compound, the call in the test on HaCat [1], in the test with KB-3-1 and in the test on HACAT [2] was inactive.
For `CN(Cc1cc(Br)cc(Br)c1N)C1CCCCC1`, the Potency in the test on W2 is 4.26 µM (active). In addition, the max response was 1.14% in the test with CRL-7250; 3.33% in the test on HaCat [1]; 2.85% and 5.96% in the test on KB-3-1; 1.21% with NIH3T3. In addition, the result in the test with CRL-7250, in the test on HaCat [1], with NIH3T3, in the test on HACAT [2] and in the test with HEK293T was inactive. In addition, the Potency result in the test with MCC-13 is “inactive”.
Take `CCn1cc(C(=O)O)c(=O)c2cc(F)c(N3CCNCC3)nc21`: the max response with CRL-7250 is -4.45% and -16.8%; in the test with HEK293, -5.1%; with HaCat [1], -2.73%; with KB-3-1, -1.65% and 0.264%. The compound was classed as inactive with HEK293, in the test with HaCat [1], with NIH3T3, in the test with HACAT [2] and in the test with HEK293T. Moreover, the Potency result with MCC-13 was “inactive”.
Take `CC(C)OC(=O)C(C(=O)OC(C)C)=C1SC=CS1`: the Potency entry with TAB165, in the test with W2 and in the test on MCC-13 was “inactive” throughout. Further, the result with CRL-7250, in the test on HaCat [1], in the test on KB-3-1, in the test with NIH3T3 and with HACAT [2] was inactive. Further, the max response was -6.55% in the test on HEK293, -22% with HaCat [1], 13.9% in the test on KB-3-1 and 0.152% in the test on NIH3T3.
`Cc1ccnc2c1NC(=O)c1cccnc1N2C1CC1`: the Potency result in the test with TAB165, in the test with W2 and with MCC-13 was “inactive” throughout. In addition, the result in the test on CRL-7250, in the test on HaCat [1], with KB-3-1 and with HACAT [2] was inactive. The max response is -12% and -5.59% in the test with HEK293; -1.71% in the test on HaCat [1]; 17.8% in the test with KB-3-1; -5.8% and 2.37% in the test on NIH3T3.
On to `CCOc1cc(N)c(Cl)cc1C(=O)NCC1CN(Cc2ccc(F)cc2)CCO1` (centres undefined), for which the Potency was 6.31 µM (active) in the test on TAB165 and 7.57 µM (active) with W2. The compound was called inactive in the test on CRL-7250, in the test on HEK293, in the test on HaCat [1], in the test on NIH3T3, in the test with HACAT [2] and in the test with HEK293T. The max response in the test with HaCat [1] is -10.3%; with KB-3-1, 4.82% and -2.19%; in the test on NIH3T3, 1.17%. Moreover, the Potency entry in the test with MCC-13 was “inactive”.
As for `O=C(O)CSCC(=O)NC1CCSC1=O` (centres undefined), the results for the max response in the test on CRL-7250 and with NIH3T3 were -2.44% and 2.01%, respectively. Further, the call in the test with CRL-7250, with HaCat [1], with KB-3-1, in the test on NIH3T3, with HACAT [2] and in the test on HEK293T was inactive. In addition, the Potency result with MCC-13 is “inactive”.
`COc1cnc(NS(=O)(=O)c2ccc(N)cc2)nc1`: the Potency result with TAB165, in the test on W2 and in the test on MCC-13 was “inactive” each time. In addition, the max response was -6.42% and -4.75% in the test on CRL-7250; -7.96% with HaCat [1]; 12.3% in the test with KB-3-1; -3.77% and 1.75% in the test with NIH3T3. Moreover, the compound was classed as inactive with HEK293, in the test on HaCat [1], in the test with KB-3-1, with HACAT [2] and in the test with HEK293T.
